Laboratory results: PubChem BioAssay (NCI)
This is part of a sample that, as a whole, favours compounds with a hit. Of some 83,000 tested, about 20% had one in any assay.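 Cells were grown in 96-well plates and exposed to the test compound at a single concentration for 48 hours; results are reported as percent growth, with values below 10 considered active.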 Unmarked numbers belong to inactive results. The source made the active and inactive calls.

Assays:
Assay in all cases: NCI-60 one-dose screen, 48 h (100 = growth as untreated, 0 = no growth, -100 = all killed)
Settings in all cases: 10 µM
[1] = test system: NCI-H23 lung
[2] = test system: NCI-H226 lung
[3] = test system: NCI-H322M lung
[4] = test system: NCI-H460 lung
[5] = test system: HOP-92 NSCLC
[6] = test system: A549/ATCC NSCLC
[7] = test system: COLO 205 colon
[8] = test system: 786-0 renal
[9] = test system: NCI-H522 lung

Row | Structure (SMILES) | growth [1] | growth [2] | growth [3] | growth [4] | growth [5] | growth [6] | growth [7] | growth [8] | growth [9]
1 | COC(=O)c1cc2oc(/C=C3/SC(=S)N(N)C3=O)cc2n1Cc1ccccc1 | 58.4% | 57% | 39.4% | 40.5% | -69% (active) | 53.4% | 75% | – | –
2 | O=C(CI)OCC(COC(=O)CI)OC(=O)CI | 65.9% | 97.1% | 112% | 98.9% | – | 104% | 33.2% | 45.9% | –
3 | CC(=O)Nc1cc2c(cc1Cl)Cc1cc(Cl)ccc1-2 | 77.1% | 83% | 96% | 95.9% | – | – | 105% | 112% | 79.6%
4 | c1ccc(CCCCc2ccc3ccccc3n2)cc1 | 102% | 94.8% | 99.7% | 105% | – | 98.5% | – | 102% | 75.3%
5 | CN(C)c1ccc(/C=N/NC(=O)c2cccc3ccccc23)c(Cl)c1 | 1.31% (active) | 61.2% | 57.6% | 19.2% | – | 26.8% | 19.7% | 56.1% | 22.6%
6 | CC(C)(C)c1ccc(S(=O)(=O)N[C@H]2CC[C@H]3[C@@H]4CCc5cc(O)c([N+](=O)[O-])cc5[C@H]4CC[C@]23C)cc1 | 83.5% | 80% | 77.1% | 45.6% | – | 48.3% | 96.4% | 62.1% | 65.1%
7 | CC(=O)/C(=C/c1ccc(Br)cc1)C(=O)c1ccccc1 | 99.5% | 87.8% | 115% | 103% | – | 94% | – | 84.5% | 85.2%
8 | C[C@]12CC[C@@H]3c4ccc(O)cc4CC[C@H]3[C@@H]1CC[C@@H]2NS(=O)(=O)c1ccc(C(F)(F)F)cc1 | 56.4% | 51.6% | 63.8% | 3.9% (active) | – | 23.5% | 9.34% (active) | 57.4% | –
9 | O=C(CCl)Oc1ccc(OC(=O)CCl)cc1 | 78.3% | 96.5% | 101% | 95% | – | 96% | – | 82% | -14.1% (active)
10 | COc1ccc2nc3cc(Cl)ccc3c(NCCCNCCO)c2c1 | -21.7% (active) | -9.48% (active) | -22.6% (active) | -8.13% (active) | – | -26.2% (active) | – | 6.46% (active) | -86.5% (active)
11 | CCCC1(CN2c3ccccc3Sc3ccc(Cl)cc32)CCN(CC)C1 (stereo not drawn) | 5.21% (active) | 32.4% | 25.5% | -100% (active) | – | 18.6% | -80.8% (active) | -95.7% (active) | -75.2% (active)
12 | O=C1/C(=C/c2cccc(F)c2)Cc2ccccc21 | 101% | 105% | 94.4% | 107% | 73.5% | 87.7% | 124% | 98.1% | –
13 | CSc1ccc(-c2cc(-c3ccc(NC(=O)CCCN4CCCC4)cc3)nc(-c3ccc(NC(=O)CCCN4CCCC4)cc3)c2)cc1 | 92.8% | 81.9% | 94.8% | 32.1% | – | 46.2% | 82.6% | 80.7% | 62.5%
14 | OC(CNc1ccnc2cc(Cl)ccc12)CNC1CCCCC1 (stereo not drawn) | 86.7% | 105% | 74.7% | 109% | – | 88.4% | -25.4% (active) | 87.9% | 49.6%
15 | CCCCC1(O)CCCCC1 | 108% | 97.3% | 105% | 108% | – | 103% | 99.1% | 92.6% | –
16 | CC(C)(C)c1ccc(S(=O)(=O)N[C@H]2CC[C@H]3[C@@H]4CCc5cc(O)ccc5[C@H]4CC[C@]23C)cc1 | 50.3% | 55.7% | 78.7% | 33.7% | – | 28.5% | 8.52% (active) | 49.6% | 31.8%
17 | C=C1CCC2(C#N)[C@H]3[C@H](CC[C@@H]2C)[C@@H](C)C[C@@H](CC(C)(C)NC(=O)CN2CCC2=O)[C@H]13 (stereo partly drawn) | 60.3% | 60.6% | 96.1% | 52.1% | – | 67.3% | 54% | – | 46.6%

Row | Structure (SMILES) | growth [1] | growth [2] | growth [3] | growth [4] | growth [5] | growth [6] | growth [7] | growth [8] | growth [9]
18 | COc1ccc(Cl)cc1Nc1nc(C(F)(F)F)ccc1C(=O)N/N=C/c1cc(OC)c(OC)c(OC)c1 | 54.9% | 30.7% | 8.92% (active) | 21.4% | -12% (active) | 59.4% | 12.8% | – | –
19 | COc1ccc(C(=O)CC(CC(=O)c2ccc(OC)cc2)c2c(C)nn(-c3ccccc3)c2Cl)cc1 | 90.7% | 92.8% | 96.5% | 97.5% | – | 95.1% | 117% | 86.3% | 79.4%
20 | CCOC(=O)c1cocc1C(=O)O | 109% | 102% | 110% | 104% | – | 101% | 108% | 103% | 106%
21 | NC(N)=N/N=C(\c1ccccc1)C(O)c1ccccc1 (stereo not drawn) | 101% | 96.1% | 101% | – | 95% | 102% | 101% | 98.3% | 82.5%
22 | NC(N)=N/N=C(\N=Nc1ccccc1)c1ccc(Cl)cc1 | 78.9% | 82.3% | 64.8% | 40% | – | 52.7% | 48.1% | 46.7% | 29.9%
23 | O=c1oc2c(cc1-c1ccc(F)cc1)C(O)Oc1ccccc1-2 (stereo not drawn) | 99.2% | 105% | 83.1% | 80.8% | 48.8% | 88.9% | 101% | – | –
24 | CCN(CC)CCCC(Nc1c2ccc(Cl)cc2nc2ccc(OC)cc12)c1ccc(F)cc1 (stereo not drawn) | 86.9% | 94.1% | 14.7% | -17.8% (active) | – | 18.4% | – | -70.8% (active) | -24.3% (active)
25 | Cc1cc(C)nc(NS(=O)(=O)c2ccc(Nc3nc4nc(NCc5ccccc5)nc(-c5ccc(O)cc5)c4c(=O)[nH]3)cc2)n1 | 31.6% | 31.9% | 10.2% | 16.4% | -11.1% (active) | 43.9% | 35.3% | – | –
26 | COc1cc(-c2ccc[nH]2)[nH]c1/C=C1\N=C(C)C(C(=O)NC(C)C)=C1C | 40.5% | 42.7% | 39.2% | 9.93% (active) | – | 14.7% | 26.9% | 8.09% (active) | 13.4%
27 | O=C(N/N=C/c1cc([N+](=O)[O-])ccc1O)c1cccc2ccccc12 | 45.3% | 42.6% | 45.4% | 20.7% | – | 54.8% | 48.9% | 36.5% | 21.9%
28 | CCN1C(=O)CC(SC2CC(=O)N(CC)C2=O)C1=O (stereo not drawn) | 95.9% | 104% | 110% | 109% | – | 104% | 81.4% | 101% | 96.1%
29 | COc1cc(C2CC(c3cc(Cl)c(C)cc3O)=NN2c2ccc(S(N)(=O)=O)cc2)cc(OC)c1OC (stereo not drawn) | 3.07% (active) | 23.5% | 41.3% | -67.7% (active) | – | 24.2% | -100% (active) | – | 8.94% (active)
30 | N=C1S/C(=C/c2ccc(-c3ccc4c(c3)C(=O)NC4=O)o2)C(=O)N1c1ccc(Br)cc1 | 55.8% | 66.5% | 43% | 34.6% | – | 34.5% | 55.1% | 45.9% | 35.5%
31 | Cc1ccc(-n2nnnc2N)c(C)c1 | 98.1% | 115% | 121% | 103% | – | 104% | – | 105% | 112%
32 | CCC(c1ccc(OC)cc1)C(CC)c1ccc(O)c(CN2CCN(C)CC2)c1 (stereo not drawn) | 57.8% | 88.9% | 76.1% | 51.8% | – | – | – | 57.6% | 61.9%
33 | CCOc1ccccc1/C=N\N=C\c1ccccc1O | 87.7% | 104% | 93.8% | 107% | – | 108% | – | 106% | 99.8%
34 | Cc1ccc(-c2c3c(N)nc(-c4cccnc4)nc3nc3c2c(C)nn3-c2ccccc2)cc1 | 97.9% | 52.2% | 76.8% | 85% | 46.5% | 68.4% | 83.6% | 80.9% | –
